Inconclusive results are not listed. Where a call stands in place of a potency, no number is given. Active and inactive are the calls of the source. Calls follow the shape of the dose curve; as a rule, active = well fitted cell-killing curve with a large enough effect in the repeat runs; inconclusive = weak or mixed curves; inactive = flat fitted curve, though single readings scatter.
Test: qHTS assay to identify small molecule antagonists of the estrogen related receptor (ERR) signaling pathway from Tox21 library - cell viability counter screen (AID 1224834); also: nearly all actives have a fitted effect of over 30% in size
Conditions: ERR reporter cells viability, CellTiter-Fluor, 17.5 h; series mostly up to 92.4 µM
From the text: National Center for Advancing Translational Sciences [NCATS]
NIH Chemical Genomics Center [NCGC]
U.S. Environmental Protection Agency [EPA]
National Institutes of Environmental Health Sciences [NIEHS]
National Toxicology Program [NTP]
U.S. Food and Drug Administration [FDA]
Estrogen related receptors (ERRs), the first orphan nuclear receptors discovered, play an important role in the control of cellular energy metabolism. ERRs are required for high-energy production in response to the environmental challenges. ERR-alpha was also identified as an adverse marker for breast cancer progression; ERR-alpha-positive tumors have a poor prognosis. To screen and to identify environmental compounds that perturb the ERR signaling pathways could provide valuable information for potential therapeutic or preventive measures in the treatment of metabolic disease. To differentiate true ERR antagonists or agonist from cytotoxic substances, the assay is multiplexed with cell viability assay.
Tox21 Assay Protocol Summary:
The ERR cells were dispensed at 2,000 cells/5 ul/well in 1536-well white plates using a Multidrop dispenser. After the assay plates were incubated at a 37 C/5% CO2 incubator for 6 hours, 23 nL of compounds dissolved in DMSO, positive and negative controls or DMSO only was transferred to the assay plate by a pin tool. The plates were incubated at 37 C for 17.5 hours. 1 ul/well of CellTiter-Fluor reagent was added into the assay plates using a Flying Reagent Dispenser. After 30-minute incubation at 37 C/5% CO2, the fluorescence intensity in the plates was measured using a ViewLux plate reader.
Potency is read from the fitted curve at half-maximal effect.

SMILES	Potency	viability change, negative = cytotoxic
C=C(C)C(=O)OCc1ccccc1	inactive	–
CC/C=C\CC1=C(C)CCC1=O	inactive	–
Cc1cccc(C)c1NC(=O)c1ccccc1C(=O)O	inactive	–
CC(C)NCC(O)COc1ccc(COCCOC(C)C)cc1 (stereo not given)	inactive	–
O=C(NCCN1CCOCC1)c1ccc(Cl)cc1	inactive	–
CC(S)C(=O)NCC(=O)O (stereo not given)	inactive	–
O=C1c2ccccc2C(=O)c2cc(S(=O)(=O)O)ccc21	inactive	–
CC(C)N(c1ccccc1)C(C)C	inactive	–
COC(=O)[C@@H]1[C@H]2C[C@H]3c4[nH]c5ccccc5c4CCN3C[C@@H]2CC[C@@H]1O	inactive	–
CCCCCCCCCCl	inactive	–
CCc1ccc(C=O)cc1	inactive	–
CC1COc2ccccc2N1 (stereo not given)	inactive	–
O=C1O[C@@H]2[C@@H](O)[C@H](O)O[C@@H]2[C@H]1O	inactive	–
COCCOCCOCCOCCOCCO	inactive	–
CCOC(=O)/C=C/c1ccccc1	inactive	–
Cc1cc(C(C)(C)C)c(O)c(C)c1CC1=NCCN1	inactive	–
CCCN1C[C@H](CSC)C[C@@H]2c3cccc4[nH]cc(c34)C[C@H]21	inactive	–
C[C@@H](Oc1ccc(CNC(=O)c2cccnc2Oc2ccc3c(c2)OCO3)c(F)c1)C(=O)O	inactive	–
O=S(=O)(O)c1ccc2cc(O)c(S(=O)(=O)O)cc2c1	inactive	–
CNS(=O)(=O)CCc1ccc2[nH]cc(C3CCN(C)CC3)c2c1	inactive	–

SMILES	Potency	viability change, negative = cytotoxic
C=C(C)C(=O)OCC(C)(C)COC(=O)C(=C)C	inactive	–
O=C(OCC(COC(=O)c1cccnc1)(COC(=O)c1cccnc1)COC(=O)c1cccnc1)c1cccnc1	inactive	–
O=C(O)Cc1ccc(Cl)cc1Cl	inactive	–
O=C(NCC(O)CO)c1c(I)c(C(=O)NCC(O)CO)c(I)c(N(CCO)C(=O)CO)c1I (stereo not given)	inactive	–
O=S(O)(O)=S	–	0.32% [at 8.39 µM] (inactive)
O=C(O)CCSSCCC(=O)O	inactive	–
CC(C)C(=O)OCc1cccc(OC(=O)[C@@H]2N3C(=O)[C@@H](NC(=O)Cc4ccccc4)[C@H]3SC2(C)C)c1	inactive	–
NS(=O)(=O)c1ccc(NC(=O)CCC(=O)O)cc1	inactive	–
Oc1cn2c(n1)Nc1ccc(Cl)c(Cl)c1C2	–	0.934% [at 19 µM] (inactive)
N[C@@H](COP(=O)(O)O)C(=O)O	–	-0.524% [at 19 µM] (inactive)
O=C(CCNNC(=O)c1ccncc1)NCc1ccccc1	inactive	–
ClCCCl	inactive	–
c1ccc2nccnc2c1	inactive	–
CC(C)(C)c1nnc(NS(=O)(=O)c2ccc(N)cc2)s1	inactive	–
CCOCCOC(=O)/C=C/c1ccc(OC)cc1	inactive	–
COc1cc(C(=S)N2CCOCC2)cc(OC)c1OC	inactive	–
CC(=O)Nc1ccc(S(=O)(=O)Nc2ccc([N+](=O)[O-])cc2)cc1	23.7 µM (active)	–
Cc1ccc2c(c1)OCC(=O)CO2	inactive	–
N[C@@H](CCC(=O)N[C@@H](CS)C(=O)NCC(=O)O)C(=O)O	–	0.69% [at 19 µM] (inactive)
CCCCC(CC)COCCO (stereo not given)	inactive	–

Source: PubChem BioAssay (Tox21)
